Assay results as given in PubChem BioAssay.
The source made the active and inactive calls.

Assays:
[1] = anti-His antibody binders, primary screen, artefact control for SMM control protein annotation, biochemical, small-molecule microarray, 635 nm fluorescence (AID 1128); details: anti-His Alexa647 antibody binding, higher = more signal;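 note: score merges feature fluorescence with signal-to-noise for each printed compound spot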
[2] = tested on: Human papillomavirus type 1a E7 protein (residues 1-88); experiment: HPV1a E7 small-molecule binders, primary screen, biochemical, small-molecule microarray, residues 1-88, 635 nm (AID 1129); details: small-molecule microarray binding, fluorescence 635 nm; higher = more signal
[3] = biological target: Focal adhesion kinase 1 (Homo sapiens) (UniProt Q05397); experiment: small-molecule microarray binders of FAK, primary screen, biochemical, 635/667 nm fluorescence, BSA, DTT (AID 1130); details: PTK2 binding, 635 nm fluorescence, higher = more signal;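 note: composite of spot emission at 667 nm and signal to noise over triplicate slides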
Focal adhesion kinase 1 (Homo sapiens), sequence (Q05397 whole entry, looked up): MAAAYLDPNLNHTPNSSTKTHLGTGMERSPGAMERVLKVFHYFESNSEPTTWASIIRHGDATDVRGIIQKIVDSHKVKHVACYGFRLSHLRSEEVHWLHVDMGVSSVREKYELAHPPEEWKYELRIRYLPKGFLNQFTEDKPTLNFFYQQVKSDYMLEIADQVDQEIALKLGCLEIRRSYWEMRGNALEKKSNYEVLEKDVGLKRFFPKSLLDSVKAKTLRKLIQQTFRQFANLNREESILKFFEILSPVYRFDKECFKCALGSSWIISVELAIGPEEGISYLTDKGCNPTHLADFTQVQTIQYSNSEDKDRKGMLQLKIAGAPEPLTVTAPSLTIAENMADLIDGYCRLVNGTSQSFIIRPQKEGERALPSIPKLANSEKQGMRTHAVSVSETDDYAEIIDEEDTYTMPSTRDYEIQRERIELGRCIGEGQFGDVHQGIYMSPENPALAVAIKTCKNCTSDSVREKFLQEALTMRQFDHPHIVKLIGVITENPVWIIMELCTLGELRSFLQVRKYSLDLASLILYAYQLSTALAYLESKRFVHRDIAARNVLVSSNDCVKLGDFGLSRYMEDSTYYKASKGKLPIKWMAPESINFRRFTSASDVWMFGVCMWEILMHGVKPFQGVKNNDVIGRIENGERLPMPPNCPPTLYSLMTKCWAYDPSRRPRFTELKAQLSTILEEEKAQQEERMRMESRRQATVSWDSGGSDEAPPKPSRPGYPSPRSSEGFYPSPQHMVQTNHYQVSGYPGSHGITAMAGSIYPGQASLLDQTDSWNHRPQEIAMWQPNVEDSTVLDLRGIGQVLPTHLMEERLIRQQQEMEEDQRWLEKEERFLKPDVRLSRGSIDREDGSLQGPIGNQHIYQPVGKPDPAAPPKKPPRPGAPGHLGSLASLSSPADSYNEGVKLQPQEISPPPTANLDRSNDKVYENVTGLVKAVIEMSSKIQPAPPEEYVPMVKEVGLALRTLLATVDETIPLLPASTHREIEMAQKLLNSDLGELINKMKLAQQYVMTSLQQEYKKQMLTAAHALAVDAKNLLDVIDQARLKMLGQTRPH

[4] = tested on: Fibrinogen (Alexa647-labelled); experiment: fibrinogen binders on compound microarrays, profiling panel, artefact control for SMM control-protein annotation, biochemical, small-molecule microarray, 635/667 nm fluorescence (AID 1131); details: fibrinogen-A647 binding fluorescence, higher = more signal;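 note: z-score merges 667 nm fluorescence with per-spot signal-to-noise over triplicate slides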
[5] = biological target: Follistatin (Homo sapiens) (UniProt P19883); experiment: follistatin binders on small-molecule microarrays, primary screen, biochemical, small-molecule microarray, 635/667 nm fluorescence (AID 1132); details: FST binding, 635 nm fluorescence, higher = more signal
Follistatin (Homo sapiens), sequence (P19883 whole entry, looked up): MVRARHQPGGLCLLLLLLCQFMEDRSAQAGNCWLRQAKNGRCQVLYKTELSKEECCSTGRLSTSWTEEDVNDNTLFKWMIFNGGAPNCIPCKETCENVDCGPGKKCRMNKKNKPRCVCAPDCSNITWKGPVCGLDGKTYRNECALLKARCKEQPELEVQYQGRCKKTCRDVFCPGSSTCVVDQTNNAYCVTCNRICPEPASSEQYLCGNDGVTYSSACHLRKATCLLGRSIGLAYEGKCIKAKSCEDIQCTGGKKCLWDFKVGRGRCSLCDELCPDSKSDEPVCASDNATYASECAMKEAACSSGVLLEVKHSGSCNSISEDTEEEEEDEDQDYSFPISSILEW

[6] = biological target: Fibroblast growth factor 2 (Homo sapiens) (UniProt P09038); experiment: FGF2 binders on small-molecule microarrays, primary screen, biochemical, small-molecule microarray, 635/667 nm fluorescence (AID 1133); details: small-molecule microarray binding, FGF2, fluorescence 635/667; higher = more signal
Fibroblast growth factor 2 (Homo sapiens), sequence (P09038 whole entry, looked up): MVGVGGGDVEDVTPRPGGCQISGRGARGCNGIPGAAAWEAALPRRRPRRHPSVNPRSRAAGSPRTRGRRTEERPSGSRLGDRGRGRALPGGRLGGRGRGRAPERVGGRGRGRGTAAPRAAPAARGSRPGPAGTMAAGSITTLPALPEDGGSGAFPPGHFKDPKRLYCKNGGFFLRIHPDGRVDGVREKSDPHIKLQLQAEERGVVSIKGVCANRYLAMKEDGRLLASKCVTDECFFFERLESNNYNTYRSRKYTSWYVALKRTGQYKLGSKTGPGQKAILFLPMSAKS

[7] = mitochondrial membrane potential change in A549 cells, profiling panel, cell-based, JC-1 fluorescence, basal, 24 h, 100 nL (AID 1138); details: higher = more signal;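 note: A549 lung adenocarcinoma cells under basal conditions with no added stimulus; test concentration not given here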
Lefty1 = Lefty1 binders on small-molecule microarrays, primary screen, biochemical, small-molecule microarray, 635/667 nm fluorescence (AID 1139); details: small-molecule microarray binding, fluorescence 635/667; higher = more signal
[8] = tested on: wheat germ agglutinin (Triticum aestivum), Alexa647-labelled; experiment: wheat germ agglutinin binders on compound microarrays, profiling panel, artefact control for SMM control-protein annotation, biochemical, small-molecule microarray, 635/667 nm fluorescence (AID 1140); details: WGA-A647 binding, 635 nm fluorescence, higher = more signal;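 note: score merges 667 nm feature emission with signal to noise over triplicate slides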
[9] = biological target: Luciferin 4-monooxygenase (Photinus pyralis) (UniProt P08659); experiment: firefly luciferase enzyme inhibitors, primary screen, biochemical, luminescence, purified enzyme, 2006 set (AID 1141); details: SteadyGlo luminescence, 30 min, higher = more signal, called active from +8 up or from −8 down;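 note: cell-free assay with purified firefly luciferase at 100 ng per well in PBS; test concentration not given here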
Luciferin 4-monooxygenase (Photinus pyralis), sequence (P08659 whole entry, looked up): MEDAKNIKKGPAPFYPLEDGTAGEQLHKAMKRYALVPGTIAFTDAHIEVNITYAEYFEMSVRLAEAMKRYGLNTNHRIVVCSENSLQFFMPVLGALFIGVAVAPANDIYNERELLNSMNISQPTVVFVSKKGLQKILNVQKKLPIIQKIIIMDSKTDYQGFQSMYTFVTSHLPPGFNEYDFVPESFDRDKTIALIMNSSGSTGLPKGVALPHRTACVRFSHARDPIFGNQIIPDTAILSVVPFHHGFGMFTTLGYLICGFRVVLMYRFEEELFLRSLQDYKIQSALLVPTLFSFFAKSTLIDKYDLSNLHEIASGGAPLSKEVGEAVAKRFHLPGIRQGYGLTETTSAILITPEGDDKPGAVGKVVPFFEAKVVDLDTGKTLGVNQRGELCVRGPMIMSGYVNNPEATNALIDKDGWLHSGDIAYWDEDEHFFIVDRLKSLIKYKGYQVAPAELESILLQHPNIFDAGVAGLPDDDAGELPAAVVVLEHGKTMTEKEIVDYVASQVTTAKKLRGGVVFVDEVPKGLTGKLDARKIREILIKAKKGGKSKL

SMILES | composite z-score [1] | composite z-score [2] | composite z-score [3] | composite z-score [4] | composite z-score [5] | composite z-score [6] | z-score [7] | composite z-score (Lefty1) | composite z-score [8] | z-score [9]
COc1ccc(NN2C(C(O)c3ccc(N(C)C)cc3)C=CC3C(=O)N(C4CCCCC4)C(=O)C32)cc1 (stereo not given) | 1.64 | 1.22 | 0.465 | 0.941 | 0.731 | -0.24 | -0.165 | 0.27 | 0.667 | 0.557 (inactive)
O=C1C2C=CC(C(O)c3ccc(F)cc3)N(Nc3ccc([N+](=O)[O-])cc3)C2C(=O)N1c1ccccc1 (stereo not given) | 1.76 | 0.705 | 0.789 | 1.02 | 0.282 | -0.0449 | -0.433 | 0.16 | 1.09 | 1.43 (inactive)
O=C1[C@H]2C=C(I)[C@H](C[C@@H]2OCCCCO)[C@@]12CO2 | -0.276 | 0.0789 | 0.465 | -0.327 | 0.167 | -0.0868 | -0.106 | 0.115 | -0.428 | 0.291 (inactive)
CCCCN1CC=CC23O[C@@H]4C=CCOC(=O)[C@@H]4[C@H]2C(=O)N(CCCCCCO)[C@@H]3C1=O (stereo not given in full) | -0.818 | -0.544 | 0.717 | -2.1 | -1.55 | -0.802 | 0.00246 | -1.25 | -1.24 | -0.419 (inactive)
CCCC=C(CCC)[C@@H](NS(=O)(=O)c1ccc(Cl)cc1)c1ccc(C(=O)OC)cc1 | 0.817 | 0.843 | 0.0301 | 0.539 | -0.843 | -0.174 | 0.418 | 0.181 | 0.309 | 2.84 (inactive)
NCCCCCCNC(=O)[C@H]1C[C@H]2C(=O)N[C@@H](Cc3ccccc3)C(=O)N2[C@H]1c1cccc(OCCO)c1 | 0.786 | 0.248 | 0.376 | 0.72 | 1.08 | -0.044 | 0.481 | 0.0358 | 0.961 | 0.0326 (inactive)
CCOC(=O)C1=CC[C@@H](c2ccc(C(F)(F)F)cc2)N(S(=O)(=O)c2ccc(C)cc2)[C@H]1c1ccccc1 | 2.1 | 1.21 | 0.81 | 0.955 | 0.377 | -0.149 | -1.9 | 0.0777 | 1.22 | 0.849 (inactive)
COc1ccc(NC(=O)O[C@H]2[C@H](OC(=O)c3cc4ccccc4[nH]3)[C@@H](OC(=O)c3cc4ccccc4[nH]3)[C@@H](OC)O[C@@H]2CO)cc1 | 1.23 | 0.359 | 0.448 | 0.662 | 0.752 | 1.38 | 0.816 | 0.194 | 0.566 | -2.09 (inactive)
COc1cc2c(cc1O)C(c1cccs1)N(Cc1cccc(OC(F)(F)F)c1)CC2 (stereo not given) | 2.17 | 0.733 | 0.758 | 0.173 | 0.457 | 0.252 | -0.0263 | -0.196 | 0.84 | -0.619 (inactive)
Cc1ccc(C2C3C(=O)CC4C(=O)N(c5ccccc5)C(=O)C4C3CN2S(=O)(=O)c2ccc(C)cc2)cc1 (stereo not given) | 1.16 | 1.24 | -0.177 | 0.403 | 0.24 | 0.294 | -0.112 | 0.0507 | 0.912 | 0.732 (inactive)
COc1ccc([Si](C)(C)[C@H]2[C@H](CCO)O[C@@]3(C(=O)N(Cc4ccccc4)c4ccc(N5CCCCC5=O)cc43)[C@@H]2C)cc1 | 1.49 | 0.435 | 0.208 | 0.94 | 1.28 | 1.28 | 2.23 | 0.628 | 0.768 | -1.08 (inactive)
